Source: PubChem BioAssay (NCATS)
Records with an inconclusive call do not appear. The source made the active and inactive calls. Calls come from the whole dose curve; as a rule, active = well fitted inhibition curve with a large enough effect; inconclusive = small, poorly fitted or top-dose-only effect; inactive = flat fitted curve, though single readings scatter.

tested on: HACAT; assay: qHTS assay to identify novel small-molecules to repurpose for Merkel cell carcinoma treatment (AID 1296009); conditions: MCC and control cell lines, CellTiter-Glo viability, 72 h; at 44.8 µM (top of the series) unless noted; note: nearly all actives have a fitted effect of over 60% in size
How it was run: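 Cell viability, measured as CellTiter-Glo luminescence, was normalized between DMSO and no-cell wells. The cells had been exposed to 8- or 11-point compound dilutions for 72 hr at 37 degree celsius.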

Row | Structure (SMILES) | outcome
1 | CC[C@@H]1[C@H]2CCCCN3C(=O)C[C@H]([C@@H]4[C@H]1OC(=O)[C@H]4C)[C@@H]23 | inactive
2 | Oc1ccc2c(-c3c(-c4ccccn4)nn4c3CCC4)ccnc2c1 | inactive
3 | C[C@H]1[C@H](C)CC[C@]2(C(=O)O)CC[C@]3(C(=O)O)C(=CCC4[C@@]5(C)CC[C@H](O[C@@H]6O[C@@H](C)[C@H](O)[C@@H](O)[C@H]6O)C(C)(C)C5CC[C@]43C)[C@H]12 (stereo partly specified) | inactive [at 17.4 µM]
4 | CCC(C)C(=O)O[C@H]1C[C@](C)(O)[C@]23OC(C)(C)[C@H](C[C@H](OC(=O)c4ccccc4)[C@]2(COC(C)=O)[C@H]1OC(=O)C(C)CC)[C@H]3OC(C)=O (stereo partly specified) | inactive [at 17.4 µM]
5 | CC(=O)c1[nH]cc(CCC(=O)O)c1CC(=O)O | inactive
6 | CC(=O)O[C@@H]1[C@@H](O)[C@H](C)O[C@@H](O[C@H]2[C@@H]3C=CO[C@@H](O[C@@H]4O[C@H](CO)[C@@H](O)[C@H](O)[C@H]4OC(C)=O)[C@@H]3[C@@]3(CO)O[C@@H]23)[C@@H]1OC(=O)/C=C/c1ccc(O)cc1 | inactive [at 17.4 µM]
7 | CC(=O)OC1C(O)C(C)(O)C(/C=C/C(=O)O)C2(C)CCCC(C)(C)C12 (stereo unspecified) | inactive
8 | C=C(CO)C(=O)O[C@H]1C[C@@]23O[C@@H]2CC/C(=C/[C@H]2OC(=O)C(=C)[C@H]12)CO[C@H]3O | inactive
9 | O=C(/C=C/c1ccc(O)cc1)OC[C@@]1(O)C=C[C@@H]2C(C(=O)O)=CO[C@@H](O[C@@H]3O[C@H](CO)[C@@H](O)[C@H](O)[C@H]3O)[C@@H]21 | inactive [at 17.4 µM]
10 | C=C1C(=O)O[C@@H]2/C=C(\C)CC/C=C(\C(=O)O[C@@H]3O[C@H](CO)[C@@H](O)[C@H](O)[C@H]3O)CC[C@@H]12 | inactive [at 17.4 µM]
11 | C=C[C@H]1[C@H](O[C@@H]2O[C@H](CO)[C@@H](O)[C@H](OC(=O)/C=C/c3ccc(O)c(OC)c3)[C@H]2O)OC=C2C(=O)OCC[C@]21O | inactive [at 17.4 µM]
12 | C[C@@H]1O[C@@H](O[C@H]2[C@H](OC(=O)[C@]34CCC(C)(C)C[C@H]3C3=CCC5[C@@]6(C)CC[C@H](O[C@@H]7O[C@H](CO[C@@H]8OC[C@H](O)[C@H](O)[C@H]8O)[C@@H](O)[C@H](O)[C@H]7O)C(C)(C)C6CC[C@@]5(C)[C@]3(C)C[C@H]4O)OC[C@@H](O)[C@@H]2O)[C@H](O)[C@H](O[C@@H]2OC[C@](O)(CO)[C@H]2O)[C@H]1O[C@@H]1OC[C@H](O)[C@H](O[C@@H]2OC[C@@H](O)[C@H](O)[C@H]2O)[C@H]1O (stereo partly specified) | inactive [at 9.27 µM]
13 | C=CCc1ccc(O[C@@H]2O[C@H](CO)[C@@H](O)[C@H](O)[C@H]2O)c(O[C@@H]2O[C@H](CO)[C@@H](O)[C@H](O)[C@H]2O)c1 | inactive [at 17.4 µM]
14 | C=C1CC2C(C)(CCC(=O)O)C(C(C)(C)O)CCC2(C)C2(C(=O)OC)C(=O)C(C)(O)C(=O)C12C (stereo unspecified) | inactive [at 17.4 µM]
15 | CC[C@H](C)[C@H](NC(=O)[C@H](Cc1ccc(O)cc1)NC(=O)[C@@H](N)C(C)C)C(=O)N[C@@H](Cc1cnc[nH]1)C(=O)N1CCC[C@H]1C(=O)N[C@@H](Cc1ccccc1)C(=O)O | inactive [at 4.96 µM]
16 | CC(=O)O[C@@H](C[C@@H]1C=C(C)C(=O)O1)[C@H](C)[C@H]1CCC2[C@@]3(C)CC[C@H](O[C@@H]4O[C@H](CO)[C@@H](O)[C@H](O)[C@H]4O[C@@H]4O[C@@H](C)[C@H](O)[C@@H](O)[C@H]4O)C(C)(C)C3CC[C@@]2(C)[C@@]12COC(=O)C2 (stereo partly specified) | inactive [at 9.27 µM]
17 | C/C=C1\[C@H](O[C@@H]2O[C@H](CO)[C@@H](O)[C@H](O)[C@H]2O)OC=C(C(=O)OCCc2ccc(O)cc2)[C@H]1CC(=O)OCCc1ccc(O)cc1 | inactive [at 17.4 µM]
18 | C=C1CC/C=C(/CO)C(=O)C[C@@H]2[C@@H]1C[C@@]2(C)COC(C)=O | inactive
19 | C=C1CC[C@@H]2[C@](C)(CO)[C@H](O[C@@H]3O[C@H](CO)[C@@H](O)[C@H](O)[C@H]3O)CC[C@@]2(C)[C@@H]1C/C=C1/C(=O)OC[C@H]1O | inactive [at 17.4 µM]
20 | COc1c(C)c(OCC=C(C)C)cc2c1CNC2=O | inactive
21 | CC(C)=CCC/C(C)=C/CO[C@@H]1O[C@H](CO[C@@H]2O[C@@H](CO)[C@H](O)[C@H]2O)[C@@H](O)[C@H](O)[C@H]1O | inactive [at 17.4 µM]
